Assay results published in publication PMC5540273 (PLoS ONE, 2017).

System: T1, MEK5
T1 construct: gene MAP2K5
Details: concentration: 1 μM, replicates: in singlicate; n = 1
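Further: KINOMEscan kinase panel screen.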

SMILES | %Inh [%]
CN1CCN(Cc2ccc(NC(=O)Nc3ccc(N(C)c4ccnc(Nc5ccc(CS(C)(=O)=O)cc5)n4)cc3)cc2)CC1.Cl [GW827654] | 99.1
COc1ccc(C)c(Nc2ccnc(Nc3ccc(-c4cnc[nH]4)cc3)n2)c1.Cl [GW784041] | 99.7
Cc1ccc(NC(=O)c2ccnc(N3CCCCC3)c2)cc1-c1ccc(C(=O)NCC2CC2)cc1 [GW775610] | 1
CC(C)NCC(Cc1ccccc1)NC(=O)c1cc(Br)c(-c2ccnc3[nH]ccc23)s1.Cl.Cl (stereo not drawn) [GSK1383281] | 3
N#Cc1cnc2cc(-c3cnc(CNCCN4CCOCC4)s3)ccc2c1Nc1ccc(Oc2ccccc2)cc1 [GW664114] | 99.9
O=C1NC(=O)C(c2ccccc2Cl)=C1Nc1cccc(Cl)c1 [SB-342409] | 53
COc1cc(Nc2ccnc3cc(-c4ccncc4)ccc23)cc(OC)c1OC.Cl [GW494610] | 99.8
O=C(Nc1n[nH]c2nc(-c3cccc(O)c3)ccc12)C1CC1 [SB-711805] | 95.9
COC(=O)Nc1nc2ccc(Oc3ccc(NC(=O)Nc4cc(C(F)(F)F)ccc4F)cc3)cc2[nH]1.Cl [GW654607] | 94.2
Cc1ccc(O)cc1Nc1ccnc2ccc(C(C)(C)C)cc12 [GW856805] | 86
O=C(Nc1n[nH]c2nc(-c3ccccc3)ccc12)C1CC1 [SB-708999] | 76
Fc1cc(Cl)ccc1Nc1ccnc2cc(-c3ccc(CN4CCOCC4)o3)ccc12 [GW560109] | 99.8
Cc1ccc(Nc2ccnc(Nc3ccc(C)c(F)c3)n2)cc1O.Cl [GW582868] | 92.8
COc1ccc(NC(=O)c2ccoc2)cc1-c1ccc(C(=O)NCC2CC2)cc1 [GW810437] | 41
Cn1cc(-c2cnc(N)c3c(-c4ccc5c(c4)CCN5C(=O)Cc4ccccc4)csc23)cn1 [GSK2593074] | 99.8
Cc1ccc(NC(=O)c2ccc(Cl)c(Cl)c2)cc1-c1ccc(C(=O)Nc2ccncc2)cc1 [GSK1398460] | 27
Cl.O=C(Nc1ccc(Oc2ccc3[nH]c(NC(=O)c4ccco4)nc3c2)cc1)Nc1cc(C(F)(F)F)ccc1F [GW683134] | 85

SMILES | %Inh [%]
Nc1ncc(-c2cn[nH]c2)c2scc(-c3ccc4c(c3)CCN4C(=O)Cc3ccccc3)c12 [GSK2593067] | 99.9
O=C(O)C(F)(F)F.O=c1[nH]ccc2nc(N[C@@H]3CCNC3)nc(Nc3ccc4c(c3)S(=O)(=O)CC4)c12 [GSK2181306] | 99.9
COc1ccc(C2=C(Nc3cccc(O)c3)C(=O)NC2=O)cc1 [SB-390766] | 17
CSc1ccc(NC2=C(c3ccc(Cl)cc3)C(=O)NC2=O)cc1 [SB-317658] | 22
Cc1cccc(Nc2nc(N[C@H]3CCCC[C@H]3N)ncc2C(N)=O)c1.Cl [GSK986310] | 98.4
NCCC(NC(=O)c1cc(Br)c(-c2ccnc3[nH]ccc23)s1)c1ccccc1.O=C(O)C(F)(F)F.O=C(O)C(F)(F)F (stereo not drawn) [GSK1307810] | 18
CN(c1ccc(NC(=O)Nc2cccc(Cl)c2)cc1)c1ccnc(N)n1.Cl [GW830707] | 48
Fc1cc(Cl)ccc1Nc1ccnc2cc(-c3ccc(CN4CCSCC4)o3)ccc12 [GW560106] | 99.8
Cn1cc(-c2ccc3c(c2)CCN3C(=O)Cc2cc(F)cc(F)c2F)c2c(N)ncnc21 [GSK2634140] | 98.9
CCn1cnc2c(NCc3ccccc3)ncnc21 [SKF-96418] | 38
COC(=O)Nc1nc2ccc(Oc3ccc(CC(=O)Nc4cc(C(F)(F)F)ccc4F)cc3)cc2[nH]1 [GW680903] | 31
Cl.Cl.NCC(NC(=O)c1cc(-c2cccnc2)c(-c2ccnc3[nH]ccc23)s1)c1ccccc1 (stereo not drawn) [GSK1323434] | 59
CN(c1ccc(NC(=O)N2CCN(CCCN3CCOCC3)CC2)cc1)c1ccnc(Nc2ccc(CS(C)(=O)=O)cc2)n1.Cl [GW830899] | 80
COc1cccc(-c2nc(-c3ccccc3)[nH]c2-c2ccncc2)c1 [SB-610250] | 26
Cl.Cl.NC(CNC(=O)c1cc(Br)c(-c2ccnc3[nH]ccc23)s1)c1ccccc1 (stereo not drawn) [GSK1322949] | 59
O=C(Nc1n[nH]c2cc(-c3cccs3)ccc12)C1CC1 [SB-731284] | 33
